FAS-TE inh: FAS thioesterase domain inhibitors, primary screen, biochemical, fluorescence intensity, uHTS; Fatty acid synthase (Homo sapiens), P49327; recombinant FAS-TE, OMFH fluorogenic substrate, fluorescence endpoint; inhibition, % at 15 µM; hit rate 0.67% among 360,000;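 active means compounds whose normalised, plate-corrected inhibition of enzyme fluorescence in the single-dose primary screen is 50% or more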;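 further: 0% = DMSO with enzyme and 100% = substrate without enzyme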
Target sequence (P49327 whole entry, looked up, the tested form may be a part): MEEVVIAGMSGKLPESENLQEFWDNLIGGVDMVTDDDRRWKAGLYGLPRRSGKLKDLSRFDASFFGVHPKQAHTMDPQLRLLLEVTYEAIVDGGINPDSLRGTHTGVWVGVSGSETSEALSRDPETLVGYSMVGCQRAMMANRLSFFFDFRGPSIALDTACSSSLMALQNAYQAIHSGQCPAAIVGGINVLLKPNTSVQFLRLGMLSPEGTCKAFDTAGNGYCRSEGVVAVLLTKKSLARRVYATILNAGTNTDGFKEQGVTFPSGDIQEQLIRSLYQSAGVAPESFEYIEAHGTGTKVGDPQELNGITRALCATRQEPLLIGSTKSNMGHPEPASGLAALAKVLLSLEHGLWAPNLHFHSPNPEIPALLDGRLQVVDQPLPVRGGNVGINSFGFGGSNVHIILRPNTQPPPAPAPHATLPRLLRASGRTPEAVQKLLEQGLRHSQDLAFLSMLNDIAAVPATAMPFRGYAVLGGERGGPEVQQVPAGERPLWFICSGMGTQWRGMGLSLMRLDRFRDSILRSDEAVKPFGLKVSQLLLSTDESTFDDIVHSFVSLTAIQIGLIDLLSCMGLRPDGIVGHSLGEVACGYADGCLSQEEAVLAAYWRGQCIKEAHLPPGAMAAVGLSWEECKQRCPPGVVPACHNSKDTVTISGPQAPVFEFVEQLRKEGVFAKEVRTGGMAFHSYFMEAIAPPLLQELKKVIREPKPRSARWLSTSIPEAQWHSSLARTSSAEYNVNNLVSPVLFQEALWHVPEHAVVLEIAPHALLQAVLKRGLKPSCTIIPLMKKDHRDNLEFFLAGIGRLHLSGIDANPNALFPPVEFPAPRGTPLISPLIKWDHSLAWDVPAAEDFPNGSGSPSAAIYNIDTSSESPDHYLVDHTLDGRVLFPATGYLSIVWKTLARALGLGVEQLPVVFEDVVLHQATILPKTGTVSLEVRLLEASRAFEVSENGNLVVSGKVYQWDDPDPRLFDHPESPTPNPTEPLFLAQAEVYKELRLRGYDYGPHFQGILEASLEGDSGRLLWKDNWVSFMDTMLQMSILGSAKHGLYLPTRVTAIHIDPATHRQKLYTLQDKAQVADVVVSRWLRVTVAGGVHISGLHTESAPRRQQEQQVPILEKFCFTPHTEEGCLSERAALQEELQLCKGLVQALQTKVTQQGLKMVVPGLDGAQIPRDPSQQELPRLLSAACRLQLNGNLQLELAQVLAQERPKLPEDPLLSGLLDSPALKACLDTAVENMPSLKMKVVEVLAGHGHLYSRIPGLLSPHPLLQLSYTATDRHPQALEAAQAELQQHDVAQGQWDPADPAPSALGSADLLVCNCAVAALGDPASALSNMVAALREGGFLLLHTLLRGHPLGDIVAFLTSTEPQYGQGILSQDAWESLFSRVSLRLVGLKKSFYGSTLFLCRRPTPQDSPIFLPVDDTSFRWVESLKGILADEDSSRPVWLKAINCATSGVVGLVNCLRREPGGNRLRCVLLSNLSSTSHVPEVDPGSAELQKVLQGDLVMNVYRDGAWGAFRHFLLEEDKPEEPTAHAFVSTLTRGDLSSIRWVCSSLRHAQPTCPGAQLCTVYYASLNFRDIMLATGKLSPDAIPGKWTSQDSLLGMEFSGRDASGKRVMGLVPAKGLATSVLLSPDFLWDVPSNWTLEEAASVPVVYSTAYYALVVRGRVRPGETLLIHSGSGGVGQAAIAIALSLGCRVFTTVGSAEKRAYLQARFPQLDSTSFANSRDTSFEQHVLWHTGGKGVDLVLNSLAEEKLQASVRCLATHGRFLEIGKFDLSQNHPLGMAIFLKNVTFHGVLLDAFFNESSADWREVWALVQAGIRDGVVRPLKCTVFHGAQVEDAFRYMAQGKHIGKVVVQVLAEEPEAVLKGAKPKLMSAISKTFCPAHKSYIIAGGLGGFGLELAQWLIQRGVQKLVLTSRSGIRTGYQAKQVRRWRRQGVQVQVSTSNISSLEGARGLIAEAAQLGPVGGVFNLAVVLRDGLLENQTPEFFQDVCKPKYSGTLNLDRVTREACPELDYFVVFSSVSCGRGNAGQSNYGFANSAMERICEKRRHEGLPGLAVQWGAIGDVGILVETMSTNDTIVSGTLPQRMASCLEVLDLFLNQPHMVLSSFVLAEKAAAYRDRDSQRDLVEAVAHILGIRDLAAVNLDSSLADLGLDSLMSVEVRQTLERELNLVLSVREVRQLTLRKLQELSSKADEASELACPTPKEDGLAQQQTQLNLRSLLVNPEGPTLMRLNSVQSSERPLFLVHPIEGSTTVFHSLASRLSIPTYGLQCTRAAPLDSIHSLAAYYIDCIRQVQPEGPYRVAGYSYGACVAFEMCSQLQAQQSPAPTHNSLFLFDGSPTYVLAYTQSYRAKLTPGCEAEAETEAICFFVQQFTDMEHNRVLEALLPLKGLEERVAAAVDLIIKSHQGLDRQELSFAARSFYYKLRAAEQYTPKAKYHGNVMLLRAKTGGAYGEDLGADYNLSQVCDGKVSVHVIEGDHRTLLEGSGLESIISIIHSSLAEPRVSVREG
CendR NRP1 mod: modulators of CendR peptide binding to NRP-1, primary screen, biochemical, fluorescence polarization, uHTS; Neuropilin-1 (Homo sapiens), O14786; FAM-RPARPAR peptide binding to NRP-1; inhibition, % at 25 µM; hit rate 0.85% among 360,000;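 active means inhibition or corrected inhibition above about 18%, plus a signal ratio from 0.5 to 1.5, limit read from the data, passing the limit was not always enough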
CRFBP-R2 block: antagonists of CRF-BP/CRF-R2 complex, primary screen, cell-based, HEK293, calcium dye fluorescence, uHTS | AID 588475, 2011 | inhibition, % at 11.8 µM | CRF-induced calcium fluorescence | hit rate 0.59% among 350,000;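 active means inhibition of the ligand-induced calcium signal above about 50% at the single tested concentration, limit read from the data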
NadD inh: inhibitors of S. aureus NadD, primary screen, biochemical, colorimetric, uHTS; hit rate 0.78% among 360,000; Nicotinate-nucleotide adenylyltransferase NadD (Staphylococcus aureus N315); inhibition, % at 20 µM; purified NadD enzyme, colorimetric absorbance read-out; in the data active means inhibition above about 26%
Myeloid diff MLP: induction of myeloid progenitor differentiation, primary screen, cell-based, flow cytometry, MLPCN library; ER-HoxA9 myeloid progenitors, lysozyme-GFP differentiation; calls only at 10 µM; hit rate 1% among 360,000; AID 624256, 2012;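 active means normalized GFP-positive differentiation at or above the plate's own cutoff, the solvent-only control mean plus 3 SD; inconclusive means no clear call, values can overlap the other calls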;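 further: cells exposed to compound for four days before flow analysis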
Myeloid diff: inducers of myeloid progenitor differentiation, confirmation, cell-based, GFP/Mac1 flow cytometry, cherry pick 01; shares compounds with Myeloid diff MLP; ER-HoxA9 myeloid progenitors, GFP/Mac1 double-positive flow; AID 651706, 2012; calls only; hit rate 2% among 2,300;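 active means share of green or green-and-red cells above 9 and 9% in run 1 or 4 and 3% in run 2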
GFP autofluor: compound fluorescence in myeloid differentiation counter-screen | hit rate 7.4% among 2,300 | AID 651707 | shares compounds with Myeloid diff MLP | fluorescence response, % (no concentration beside the values) | ER-HoxA9 myeloid progenitors, no estrogen, GFP autofluorescence flow cytometry; vehicle wells 0%, positive control 100%;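 active means over 5% cells positive for green fluorescent reporter, or over 2% positive for both it and APC stain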;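 further: range taken on the double positive population between DMSO and positive control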
Numbers without * were called inactive; i = inactive; ? = inconclusive; . = not tested or not shown; + = active, no number. Only some compounds are listed: those with a hit (about 3.6% of all), similar ones and a draw of the others.

SMILES	FAS-TE inh	CendR NRP1 mod	CRFBP-R2 block	NadD inh	Myeloid diff MLP	Myeloid diff	GFP autofluor
O=C(COC(=O)c1cccs1)NCc1ccc2c(c1)OCO2	-14.2	1.4	-2.3	3.1	+	i	0.3
CCCN(CC(=O)Nc1ccccc1OC)C(=O)CN1C(=O)NC2(CCCCC2)C1=O	-3.8	7.3	5.7	-1.0	+	i	0.0
CCN(CC)C(=O)CSc1nc2ccccc2c(=O)n1-c1cccc(OC)c1	-2.4	8.9	5.6	-0.9	i	.	.
CC1=C(C(=O)Nc2ccccc2Cl)C(c2ccc(N(C)C)cc2)NC(=O)N1 (stereo not given)	-14.4	-70.7	-12.5	19.5	+	i	0.3
O=c1[nH]c(SCc2ccccc2)nc2c1sc1ccccc12	-1.6	10.0	-14.5	-1.5	+	i	0.0
CC1(C(=O)Nc2ccc3c(c2)OCO3)CCN1C(=O)CC1CC1 (stereo not given)	-6.6	-6.4	.	-5.9	i	.	.
CN1C[C@@H]2[C@@H]3C(=O)N(C)C(=O)[C@@H]3[C@](C)(C1=O)N2C(=O)c1ccccc1	-10.8	-1.4	-0.8	-4.2	i	.	.
CC(=O)Nc1cc(-c2ccc(C(=O)N3CCOCC3)cc2)cn2c(-c3cccc(C(C)=O)c3)cnc12	3.9	-20.8	.	-0.2	i	.	.
O=C(CNC(=O)c1ccccc1F)N/N=C/c1cccnc1	-6.3	3.2	-5.5	-1.6	i	.	.
CCCN1CCC(N2CCN(c3cccc(C(F)(F)F)c3)CC2)CC1	-5.3	1.0	7.1	1.1	+	i	0.0
Cc1ccc(S(=O)(=O)N2CC(CO)=CCC2c2ccccc2)cc1 (stereo not given)	.	-6.2	.	.	i	.	.
CCC[C@H]1CC(=O)C=C(c2ccc(OC)cc2)ON1C(=O)OC(C)(C)C	17.4	-9.4	1.8	-3.3	i	i	0.0
O=C(c1cccc(S(=O)(=O)N2CCc3ccccc32)c1)N1CCOCC1	-8.4	0.0	-11.2	2.3	i	.	.
CS(=O)(=O)Nc1ccc(C2=NN(S(C)(=O)=O)C(c3ccc4nccnc4c3)C2)cc1 (stereo not given)	-4.0	-138.8	25.8	-5.4	i	.	.
Cc1csc(NC(=O)Cc2ccc(Cl)cc2)n1	-2.9	0.9	-2.6	-9.1	i	.	.
COc1ccc(NC(=O)/C(=C\c2ccco2)NC(=O)c2ccco2)cc1	-6.7	-30.6	-1.5	0.6	i	i	0.3
Cc1nc2c(OCc3ccc(C#N)cc3)cccn2c1N(C)Cc1cccs1	17.1	1.7	.	5.3	i	.	.
Cc1ccc(C2CN(CCC(N)=O)C(=O)CO2)cc1 (stereo not given)	-8.2	7.7	-1.0	0.4	i	.	.
CCOc1cc(S(=O)(=O)Nc2ccc(Cl)cn2)ccc1F	-1.0	-3.7	10.4	0.8	+	i	0.3
O=[N+]([O-])c1ccc(Nc2ccccc2O)c2nonc12	-3.7	-7.5	26.4	-2.7	+	i	2.3
CCC(CC)C1=NN2C(=N)/C(=C/c3ccc(OC(=O)c4ccco4)cc3)C(=O)N=C2S1	-0.6	-38.6	-4.8	11.9	i	.	.
CC1=Nc2ccc3ccccc3c2C1(C)C	-25.8	-110.3	-21.4	0.3	+	i	0.0
O=C(COc1ccc(-n2cnnn2)cc1)Nc1ccc(F)c(F)c1	3.0	2.8	7.3	0.6	i	i	0.4
O=C(NCCCCc1ccccc1)C12CN(Cc3ccccc3)CC1C(c1ccc([N+](=O)[O-])cc1)=NO2 (stereo not given)	26.1	3.6	5.2	3.8	+	i	0.0
CCN(CC(=O)NCc1cccs1)C(=O)Cc1ccc(C)c(C)c1	-4.4	1.9	-1.1	-0.8	i	.	.
SMILES	FAS-TE inh	CendR NRP1 mod	CRFBP-R2 block	NadD inh	Myeloid diff MLP	Myeloid diff	GFP autofluor
Cc1cc2c(n1-c1ccc(Br)cc1)CC(C)(C)CC2=O	7.8	-6.0	15.1	-1.7	i	i	0.4
CN(C)c1ccc(-c2ccnc3c2CC(C)(C(=O)NCc2ccncc2)O3)cc1 (stereo not given)	-4.6	-6.8	.	-1.4	i	.	.
CCOC(=O)C1=CN(Cc2ccco2)S(=O)(=O)NC1CC (stereo not given)	-8.6	-2.1	-1.6	0.3	i	.	.
COc1cccc(-c2cc(C(=O)Nc3ccc(N(C)C(C)=O)cc3)c3cc(Br)ccc3n2)c1	44.4	3.2	-4.5	10.9	i	.	.
CCCn1c(NC(=O)CCS(=O)(=O)c2ccc(C)cc2)nc2ccccc21	-3.6	-107.8	-8.8	8.4	+	i	27.4*
ClCCn1cnc2c(SCc3ccccc3Cl)ncnc21	-16.6	4.8	-4.5	-4.7	i	i	3.9
Cc1ccc(S(=O)(=O)c2cc3c(=O)n4ccccc4nc3n(CCc3ccccc3)c2=N)cc1	25.2	2.7	-30.5	22.7	i	.	.
OCCN1CCOCCOc2ccccc2OCCOCC1	-9.0	14.4	7.8	0.0	i	.	.
O=C(CSc1nc(C2CC2)nc2sc3c(c12)CCCC3)NCc1ccco1	-1.0	-1.6	2.9	-4.2	i	.	.
O=C(O)c1ccc(Cl)c(S(=O)(=O)Nc2ccc(OCc3ccccc3)cc2)c1	10.1	-2.8	-6.9	2.4	i	i	0.0
COc1cc(NC(=O)NCC2CCN(Cc3ccccc3C)CC2)cc(OC)c1OC	-3.1	-7.0	-16.9	-7.9	i	.	.
CCOc1cccc(=O)c2c(C)oc(C)c12	-11.2	7.1	-16.1	2.2	i	i	0.6
COc1ccc(C(C(=O)NC2CCCC2)N(C(=O)c2ccoc2C)c2ccccc2)cc1 (stereo not given)	6.3	-3.5	1.2	-1.8	i	.	.
CC1CCN(CCCNC(=O)c2cc3c(=O)n(C)c4ccccc4c3n2C)CC1	-1.6	-4.8	1.1	-2.9	i	i	0.0
N#Cc1c(-c2ccc(C(F)(F)F)cc2)cc(-c2ccccc2)[nH]c1=S	3.3	-4.0	6.9	3.3	+	i	0.0
O=C(CSc1nncs1)NC(=O)NC1CCCC1	-8.4	16.8	8.8	0.8	i	.	.
C#CCOCCOCCOCCNc1nc(N2CCN(C(=O)Cn3cc(CCCN=C(N)N)nn3)CC2)nc(N2CCN(C(=O)[C@H]([C@@H](C)CC)n3cc(CCCCN)nn3)CC2)n1	-7.6	-1.5	2.8	-7.5	i	.	.
CC(Sc1nnnn1-c1ccccc1)C(=O)Nc1ccc(N2CCN(C)CC2)cc1 (stereo not given)	-4.3	14.2	-1.8	-10.7	i	.	.
Cc1cccc(C)c1NC(=O)COC(=O)c1ccc2c(c1)OCO2	-6.0	2.6	10.2	1.7	i	.	.
COc1cc(C(=O)NCC(c2ccccc2)N(C)C)ccc1OCc1c(C)noc1C (stereo not given)	-3.9	-4.3	-0.8	0.0	i	.	.
